Most compounds without a hit are left out; they make up all but 4% or so of the library.
Mtb FBA inh: inhibits M. tuberculosis FBA enzyme. inhibition, % at 1 µM. actives 2.3% (n = 360,000). purified M. tuberculosis FBA, fluorescence read-out. P9WQA3. AID 588726;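 further: 0% = vehicle and 100% = reference inhibitor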
GDH-TPI counter-1: GDH-TPI coupled enzyme inhibition counter-screen. actives 1.2% (n = 360,000). AID 588335. inhibition, % at 4.8 µM. GDH-TPI coupled enzyme counterscreen, NADH absorbance; in the data active means inhibition above about 30%;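 further: 0% = DMSO wells and 100% = wells lacking the enzyme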
Mtb UGM inh: inhibitors of M. tuberculosis UDP-galactopyranose mutase | actives 0.06% (n = 320,000) | AID 504406 | inhibition, % at 10 µM | purified UGM, fluorescence polarization probe displacement | P9WIQ1; in the data active means inhibition above about 10%, passing the limit was not always enough; inconclusive means no clear call, values can overlap the other calls
Rv3671c protease: Rv3671c (M. tuberculosis) protease inhibition; P9WHR9; inhibition, % at 5.96 µM; actives 0.048% (n = 320,000); in the data active means inhibition above about 38%;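 further: extracellular domain of Rv3671c used as enzyme; 0% = enzyme with DMSO and 100% = no enzyme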
Target sequence (P9WHR9 whole entry, looked up, the tested form may be a part): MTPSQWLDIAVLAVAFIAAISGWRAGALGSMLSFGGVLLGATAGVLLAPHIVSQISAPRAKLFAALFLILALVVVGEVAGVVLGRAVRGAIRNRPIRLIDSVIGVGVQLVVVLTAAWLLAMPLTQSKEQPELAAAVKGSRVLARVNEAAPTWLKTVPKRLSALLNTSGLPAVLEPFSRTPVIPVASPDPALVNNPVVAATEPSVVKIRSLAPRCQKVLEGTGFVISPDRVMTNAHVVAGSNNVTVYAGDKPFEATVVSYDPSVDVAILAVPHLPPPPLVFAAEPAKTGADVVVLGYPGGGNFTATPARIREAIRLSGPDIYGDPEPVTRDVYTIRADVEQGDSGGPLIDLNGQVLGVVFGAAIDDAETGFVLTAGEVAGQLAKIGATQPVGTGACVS
Mtb betalactam: beta-lactam sensitization of Mtb H37Rv | M. tuberculosis H37Rv growth with meropenem, percent inhibition | inhibition, % at 25 µM | actives 0.27% (n = 330,000); call rule not given here;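 further: growth measured after seven days incubation then overnight dye step; 0% = bacteria only wells and 100% = bacteria with antibiotic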
RecA splice inh: blocks M. tuberculosis RecA intein splicing; inhibition, % (concentration not given with the values); AID 2221; actives 0.75% (n = 290,000); cell-free RecA intein splicing, fluorescence; P9WHJ3; in the data active means inhibition above about 30%; inconclusive means no clear call, values can overlap the other calls;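 further: 0% = vehicle wells and 100% = reference inhibitor control wells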
Mtb FBA confirm: Mtb FBA inhibition, confirmed; shares compounds with Mtb FBA inh; purified M. tuberculosis FBA, fluorescence read-out; inhibition, % at 1 µM; actives 78% (n = 5,600); AID 651616;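 further: 0% = vehicle wells and 100% = reference inhibitor wells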
GDH-TPI counter-2: GDH-TPI inhibition counter-screen for FBA inhibitors; shares compounds with Mtb FBA inh; GDH-TPI coupled enzyme counterscreen, fluorescence; inhibition, % at 1 µM; actives 81% (n = 5,600); AID 652141; in the data active means inhibition above about 10%
The depositor's hits bear a star; ? = inconclusive; / = no result shown; + = active, no number. Unless noted, no stated cut-off is given here; in the data, active means inhibition above about 27%; inactive means the rest.

SMILES | Mtb FBA inh | GDH-TPI counter-1 | Mtb UGM inh | Rv3671c protease | Mtb betalactam | RecA splice inh | Mtb FBA confirm | GDH-TPI counter-2
Cc1[nH]n(-c2ccccc2)c(=O)c1/C=N/NC(=O)c1cccc(F)c1 | 10 | 20 | 4 | 8 | 76 | 11 | / | /
COc1ccc(CN2C(=O)Cc3c2nc(N)c2c(N)nc(N4CCOCC4)c(C#N)c32)cc1 | 41* | 6 | -2 | -13 | 4 | -45 | + | +
CCN1CCCC1Cn1cnc2c([nH]c3ccc(C)cc32)c1=O (stereo not given) | 37* | 20 | 2 | -5 | -9 | 1 | 60* | 37*
COc1ccc2c(c1)nc(-c1cccc(Br)c1)c(=O)n2C(c1ccccn1)c1nc2ccccc2[nH]1 (stereo not given) | 53* | / | / | / | / | / | 68* | 47*
O=C(NCCc1csc(-c2ccc(Cl)cc2)n1)c1ccco1 | 2 | 0 | 1 | -3 | 4 | 2 | / | /
CCN(C[C@H]1N[C@@](Cc2ccccc2)(C(=O)OC)[C@H]2C(=O)N(C)C(=O)[C@@H]12)C(=O)COC | 5 | 15 | -2 | -3 | -1 | / | / | /
COCCn1c(=N)c(S(=O)(=O)c2ccc(Br)cc2)cc2c(=O)n3ccccc3nc21 | 5 | 3 | -4 | 13 | 1 | -17 | / | /
Cc1cc(N/N=C/c2ccc(F)cc2)nc(-n2nc(C)cc2C)n1 | 17 | 11 | 0 | -1 | 92 | / | / | /
O=C(O)CCc1ccc(-c2ccccc2)n1CC1CCCO1 (stereo not given) | 37* | -1 | 2 | 1 | -2 | -5 | 133* | 119*
CC(C)Cc1nc(N2CCN(C(=O)C(C)C)CC2)c(C#N)c2c1CCC2 | 33* | 7 | -3 | -2 | 7 | 11 | 59* | 41*
CN1CCN(C(=O)c2cc3ccccc3cc2O)CC1 | 0 | -2 | -1 | -9 | 9 | / | / | /
O=C(Nc1ccc(Cl)cn1)c1cc(S(=O)(=O)N2CCCCC2)ccc1Cl | 77* | -3 | -2 | 5 | -1 | -2 | -6 | -6
Cn1c2ccccc2c2ncn(Cc3ccc(F)cc3)c(=O)c21 | 16 | 3 | 3 | -3 | 3 | -1 | / | /
O=C(Nc1ccccc1F)N1CCc2ccccc2C1 | 4 | 2 | -4 | / | 0 | 3 | / | /
CNC(=S)N/N=C/c1ccc(N(C)C)cc1 | 42* | 40* | -1 | -5 | -4 | -5 | + | +
Cc1ccc2nc(NC(=O)C3CCN(C(=O)c4ccc(F)cc4)CC3)sc2c1 | -3 | 8 | 3 | -8 | 9 | 3 | / | /
COc1ccc(-c2cc(C(=O)NCCN3CCOCC3)c3cc(C(C)C)ccc3n2)cc1 | 42* | 13 | 0 | -10 | 80 | 1 | 160* | 153*
Cc1ccc(-n2nc(C)c(NC(=O)COC(=O)c3ccccc3NCCO)c2C)cc1 | 68* | 16 | -2 | -3 | -18 | -8 | 80* | 65*
COc1ccc(OC)c2c1C(=O)CC2C (stereo not given) | 48* | 16 | / | / | / | / | 15 | 7
CCN(CC)C(=O)COc1c(-c2ccco2)oc2ccccc2c1=O | 27* | 33* | -3 | 4 | -6 | -5 | 156* | 155*
Cc1cc(=O)[nH]c(-c2ccccc2O)n1 | 13 | 11 | 0 | 11 | -12 | -2 | / | /
Cc1cc(N2CCOCC2)nc2ccc(NC(=O)CCC(=O)N3CCN(c4cccc(C(F)(F)F)c4)CC3)cc12 | 35* | 11 | 2 | -4 | 75 | 2 | 54* | 40*
CC(C)C(NC(=O)c1c(F)cccc1F)C(=O)OCN1C(=O)c2ccccc2C1=O (stereo not given) | -2 | 3 | 0 | 4 | -2 | / | / | /
O=c1oc2ccccc2c2c1cnc1ccccc12 | 2 | 6 | / | / | / | / | / | /
COc1ccc(C(=O)Nc2ccccc2C(=O)NCC2CCCO2)cc1 (stereo not given) | 3 | 4 | 2 | -1 | -8 | -2 | / | /
SMILES | Mtb FBA inh | GDH-TPI counter-1 | Mtb UGM inh | Rv3671c protease | Mtb betalactam | RecA splice inh | Mtb FBA confirm | GDH-TPI counter-2
COCc1cc(C)[nH]c(=O)c1C#N | 66* | 18 | 2 | 6 | -9 | -18 | 53* | 41*
CCOc1ccccc1CNC(=O)Cn1ccc2cc(S(=O)(=O)N3CCCC3)ccc21 | 0 | -6 | -3 | -3 | 3 | 0 | / | /
CC(=O)N1CCN(c2nc(CC(C)C)c3c(c2C#N)CCC3)CC1 | 38* | 17 | 3 | 0 | 40 | 2 | 48* | 35*
CN(C)CCNC(=O)c1cc2c(s1)-c1ccc(Cl)cc1SC2 | 34* | 6 | -3 | / | 45 | 1 | 106* | 90*
O=C(O)c1ccc(-n2cc(-c3cc4ccccc4oc3=O)[nH]c2=S)cc1 | 32* | 23 | / | / | / | / | 139* | 99*
CNC(=S)N/N=C/c1ccc(C(C)C)cc1 | 1 | 19 | 3 | 9 | -4 | 1 | / | /
CCC(C)N(C(=O)COC(=O)c1ccc(=O)n(Cc2ccccc2)n1)C1CCS(=O)(=O)C1 (stereo not given) | 1 | 8 | -3 | 6 | -5 | 1 | / | /
COCc1cccc(-c2csc(C(C)(O)c3ccc(OC)cc3)n2)c1 (stereo not given) | 0 | -3 | / | / | / | / | / | /
CCN(CC)CCNC(=O)c1cn(CCOC)c(=O)c2c1c1ccccc1n2C | 25 | 17 | 1 | -9 | 2 | -8 | / | /
Cc1cc(Br)cc2c1N(C)C(=O)C2(c1ccc(O)cc1)c1ccc(O)cc1 | 4 | -5 | 0 | -4 | -5 | 19 | / | /
CC(C)(C)C1CCC(=NNC(=O)c2ccco2)CC1 (stereo not given) | -1 | 6 | 3 | -4 | 8 | 0 | / | /
O=C(Nc1ccccc1)c1cc(C2COCCN2C(=O)C2CC2)on1 (stereo not given) | 1 | 4 | / | / | / | / | / | /
CC(C)Cn1c(N)c(C(=O)NCC2CCCO2)c2nc3ccccc3nc21 (stereo not given) | 85* | 20 | 2 | -12 | 78 | -436 | 60* | 35*
CCn1cc(C(=O)NCc2cccnc2)c(=O)c2cc(F)c(N3CCN(C(=O)c4ccco4)CC3)cc21 | 48* | 3 | 0 | -7 | 94 | 2 | 53* | 45*
Cc1c(OCC(=O)NC2CC(C)(C)NC(C)(C)C2)ccc2c3c(c(=O)oc12)CCC3 | 32* | 14 | 1 | -4 | 1 | 0 | 43* | 35*
CCN(CC)CCN1C2=C(C(=O)CC(C)(C)C2)C(c2cccc(F)c2)C2=C1CC(C)(C)CC2=O | 83* | 14 | 0 | 2 | -6 | -87 | + | 200*
CCCC(=O)Nc1ccc(-c2nc3cc(C)ccc3o2)cc1 | 96* | 25 | 4 | -18 | 90 | -1 | 76* | 77*
COc1ccc(OCC(=O)Nc2ccccc2C(=O)NC2CC2)cc1 | -1 | 3 | -2 | 0 | 0 | / | / | /
